F508del corr: CFTR F508del correction in bronchial cells. 350,000 tested, 0.36% active. AID 720511. CFBE cells, YFP halide quenching; stimulated with forskolin plus potentiator P3; % fluorescence drop versus neutral controls. activity (quench increase), % at 7.58 µM;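 active means mean added fluorescence quench of at least 8% versus neutral control, with both replicates also reaching 8%; inconclusive means only one of the mean or replicate conditions met; inactive means mean below 8% and not both replicates reaching 8%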;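 further: cells transiently co-express mutant CFTR-F508del with the halide-sensitive YFP; corrector assay measuring rescue of mutant channel to the surface after 24 h compound exposure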
Vif inh: blocks HIV Vif function; HEK293T cells, Vif self-association by quenched fluorescence, imaging, 24 h; inhibition, % at 7.49 µM; 340,000 tested, 0.35% active; in the data active means inhibition above about 50%, passing the limit was not always enough; inconclusive means no clear call, values can overlap the other calls; inactive means below about 31%
FGF22 binding: FGF22 (human) thermal shift binding; AID 651658; activity (Tm shift, normalised), % at 9.99 µM; recombinant FGF22 thermal shift, SYPRO orange fluorescence; percent of sucrose octasulfate shift, DMSO zero; 340,000 tested, 1.5% active;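 active means mean Tm shift, scaled 0 neutral to 100 positive control, at about 1.3% or above, every replicate too, limit read from the data; inconclusive means no clear call, values can overlap the other calls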
Target sequence (Q9HCT0 whole entry, looked up): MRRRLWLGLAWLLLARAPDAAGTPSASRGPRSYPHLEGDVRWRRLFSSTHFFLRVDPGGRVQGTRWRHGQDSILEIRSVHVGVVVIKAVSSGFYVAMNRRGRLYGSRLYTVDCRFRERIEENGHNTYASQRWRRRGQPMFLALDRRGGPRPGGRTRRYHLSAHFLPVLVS
Starred values were filed as active, the others as inactive; u = inconclusive; x = no result given. Compounds with a hit are over-represented: about 1.7% of the library has one in this group of screens.

SMILES	F508del corr	Vif inh	FGF22 binding
O=C(Cn1cc(C(=O)C(=O)N2CCOCC2)c2ccccc21)Nc1cccc(C(F)(F)F)c1	0	70*	0
C[C@H]1CN([C@@H](C)CO)C(=O)c2cccc(NC(=O)NC3CCCCC3)c2O[C@H]1CN(C)Cc1ccc(Cl)c(Cl)c1	2	x	0
C[C@@H]1CN([C@H](C)CO)S(=O)(=O)c2ccc(C3=CCCCC3)cc2O[C@H]1CN(C)C(=O)Cc1ccncc1	3	x	0
CCC(=O)N(C)C[C@H]1Oc2cc(-c3ccc(F)cc3)ccc2S(=O)(=O)N([C@H](C)CO)C[C@@H]1C	0	x	0
CS(=O)(=O)N1[C@H](CO)[C@@H](c2ccccc2)C12CN(C(=O)C1CC1)C2	-2	x	0
Cc1cccc(NC(=O)NNC(=O)c2cc3ccccc3cc2O)c1C	-1	15	0
COc1ccccc1C#Cc1ccc2c(c1)O[C@@H](CN(C)Cc1cccnc1)[C@H](C)CN([C@H](C)CO)S2(=O)=O	8.2*	x	0
O=C(Nc1ccc(O)c2c(=O)cc(-c3ccccc3Cl)oc12)c1cccc(Cl)c1	-1	1	0
COC(=O)Cc1cc(=O)[nH]c(/N=C(\N)Nc2ccc(C)cc2)n1	-2	17	0
C[C@@H]1CN([C@@H](C)CO)C(=O)c2cc(-c3ccc(C(=O)N(C)C)cc3)cnc2O[C@@H]1CN(C)C(=O)C1CC1	-1	x	0
CN1CCN(C(=O)[C@@H]2[C@@H](CO)[C@@H]3Cn4c(cccc4=O)[C@H]2N3Cc2ccncc2)CC1	x	x	0
O=C(Cn1nnc(-c2ccccc2)n1)NCc1cccs1	x	-2	x
Cc1cc(C)nc(NS(=O)(=O)c2ccc(N)cc2)n1	-2	2	0
COc1cc(-c2cc(=O)c3c(O)c(OC)c(OC)cc3o2)cc(OC)c1O	1	89*	0
COc1ccc(OC)c(COC(=O)c2cc([N+](=O)[O-])ccc2N2CCOCC2)c1	6	-24	0
COc1ccc(Nc2nc3c(C)cccc3cc2C#N)cc1	-3	-2	43*
COC(=O)c1ccccc1S(=O)(=O)NC(=O)c1ccccc1	x	0	x
COc1ccc(CC(=O)NCc2ccc(-n3cccc3)cc2)cc1OC	11*	9	0
COc1cc(OC)cc(-c2c(-c3cccs3)c3cc(-c4ccc(C(N)=O)cc4)ccc3n2C)c1	0	112*	x
C[C@@H]1CN([C@@H](C)CO)C(=O)c2cc(Br)cnc2O[C@H]1CN(C)C(=O)C1CCOCC1	1	x	0
CC(=O)Nc1ccc(S(=O)(=O)Nc2nc3ccccc3nc2Nc2ccccc2)cc1	-2	4	1
CN(c1ccccc1)S(=O)(=O)c1cccc(NC(=O)c2cccc(C#N)c2)c1	2	-2	0
CC(C)CC#Cc1cnc2c(c1)C(=O)N([C@@H](C)CO)C[C@H](C)[C@H](CN(C)Cc1ccccn1)O2	1	x	0
C[C@H](CO)N1C[C@H](C)[C@@H](CN(C)S(=O)(=O)c2cccs2)Oc2c(NC(=O)C3CCOCC3)cccc2C1=O	3	x	-1
CO[C@H]1CN(C)C(=O)c2ccc(NC(=O)Nc3c(C)noc3C)cc2OC[C@H](C)N(C)C[C@@H]1C	-1	x	0
SMILES	F508del corr	Vif inh	FGF22 binding
Cc1cc2nc(N3C(=O)CNC3=S)sc2cc1C	1	18	43*
Cc1nnc2ccc(-c3ccc(NS(=O)(=O)c4ccccc4)cc3)nn12	-8	2	0
O=C(/C=C/c1ccccc1)NCC(=O)N/N=C/c1ccccc1[N+](=O)[O-]	-1	-2	43*
CCC(=O)N1CCCCN2[C@H](CO)[C@H](c3ccc(-c4cccnc4)cc3)[C@H]2C1	1	x	1
CCN1CC=C2C(C#N)=C(N)C(C#N)(C#N)C(CCc3ccccc3)C2C1 (configuration not stated)	x	79*	x
COc1ccc(CC(=O)NCc2nnc(SCc3ccc([N+](=O)[O-])cc3)n2C)cc1	-1	3	0
COc1ccc(S(=O)(=O)Nc2ccc3c(c2)C(=O)N([C@H](C)CO)C[C@@H](C)[C@H](CN(C)S(=O)(=O)c2ccc(Cl)cc2)OCCCC[C@H](C)O3)cc1	-4	x	23*
Cc1noc(C)c1NC(=O)N(C)C[C@H]1Oc2ccc(NC(=O)Cn3cnnn3)cc2C(=O)N([C@@H](C)CO)C[C@@H]1C	0	x	0
Cc1ccc2c(CN3CCN(S(=O)(=O)c4ccc(Cl)cc4)CC3)cc(=O)oc2c1C	19*	-14	0
O=C(C[C@H]1C=C[C@@H](NC(=O)c2ccc(F)cc2)[C@H](CO)O1)NCCc1ccncc1	-1	x	0
C[C@H]1CN([C@@H](C)CO)C(=O)c2cc(NC(=O)C3CC3)ccc2O[C@H]1CN(C)C	2	x	0
COc1ccc(CNS(=O)(=O)CCNC(=O)c2ccc3c(c2)OCO3)cc1	1	10	0
CCc1ccccc1-n1c(SCC(=O)N2CCCC2)nc2[nH]ncc2c1=O	1	-3	44*
CCCC#Cc1ccc([C@H]2[C@H](CO)N3C(=O)CN(C(=O)Nc4cc(F)ccc4F)C[C@@H]23)cc1	10*	x	x
C[C@H]1CN([C@@H](C)CO)C(=O)c2cccc(NS(=O)(=O)c3ccc(Cl)cc3)c2O[C@@H]1CN(C)S(=O)(=O)c1cccs1	-2	x	0
C[C@@H]1CN([C@H](C)CO)C(=O)c2cc(C#CCN(C)C)cnc2O[C@H]1CN(C)C(=O)c1cccnc1	0	x	0
O=C(NC1CCS(=O)(=O)C1)c1cccc(S(=O)(=O)N2CCCC2)c1 (configuration not stated)	2	-40	43*
CO[C@@H]1CN(C)C(=O)c2ccc(NC(=O)Nc3cc(F)ccc3F)cc2OC[C@@H](C)N(C(=O)c2cnccn2)C[C@H]1C	-1	x	-1
CCC(=O)N1CC[C@H]2[C@H](CO)Nc3ccc(C#Cc4ccccc4F)cc3[C@H]21	3	x	x
CC(C)NC(=O)Nc1cccc2c1O[C@H](CN(C)S(=O)(=O)c1ccc(F)cc1)[C@@H](C)CN([C@@H](C)CO)C2=O	3	x	x
CN(C)/C=N/c1nc2nccc(-c3ccc(Cl)cc3)n2n1	1	11	0
COc1ccc(Cn2cc(C(=O)O)c(=O)c3ccccc32)cc1	-1	2	43*
CNC(=O)C[C@@H]1CC[C@@H]2[C@@H](COc3ccc(NC(=O)c4ccccc4Cl)cc3C(=O)N2C)O1	1	x	0
CNC[C@H]1Oc2c(NS(=O)(=O)c3ccc(OC)cc3)cccc2C(=O)N([C@H](C)CO)C[C@@H]1C	2	19	0
COc1ccc(OCC(=O)NNC(=O)CCc2ccccc2)cc1	9.8*	x	43
COc1ccc2c(c1)[N+](C)(C)C(C)(C)C=C2C	2	6	43*
COc1ccc(NC(=O)COC(=O)CC2Sc3ccccc3NC2=O)cc1 (configuration not stated)	4	x	0
COc1cccc(NC(=O)CN2C(=O)NC3(CCCCCC3)C2=O)c1	8.8*	8	0

High-throughput results as filed in PubChem.
